Artemis inh = blocks endonuclease activity of human Artemis | Q96SD1 | AID 686954 | recombinant Artemis, quenched FAM hairpin cleavage fluorescence | inhibition, % at 10 µM | 30,000 compounds, 0.78% hits;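 active means at 10 µM dose, at least 30% inhibition, measured as corrected fluorescence normalized to stimulator and neutral control wells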
Active calls of the source: *. Only a selection was taken, and hits are over-represented in it overall.

SMILES	Artemis inh
Cc1nc2c(c(C)nn2-c2ccccc2)c(C)c1CCC(=O)N1CCC2(CC1)OCCO2	-1
CCCC[n+]1cc(/N=C(\[O-])OC)on1	-4
CCC1(CCc2ccncc2)C(=O)NC(=O)NC1=O	2
O=C(COC(=O)Cc1ccccc1)Nc1ncc(Cl)cc1Cl	-13
Cc1ccc(N2C(=O)/C(=C/N3CCN(C(=O)c4ccco4)CC3)C(=O)NC2=S)cc1C	31*

Bioassay records from PubChem BioAssay.
